We go through twelve molecules from PubChem BioAssay (NCI).

Test systems include HCT-15 colon; HT29 colon; SNB-75 CNS; SNB-19 CNS; U251 CNS; PC-3 prostate; SK-MEL-5 melanoma; UACC-62 melanoma; LOX IMVI melanoma; SK-MEL-28 melanoma.
What all share (assay): NCI-60 one-dose screen, 48 h (100 = growth as untreated, 0 = no growth, -100 = all killed)
Holding throughout (details): 10 µM unless noted

Compounds without any hit were thinned out: in the full panel of roughly 83,000, 20% have a hit.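 Assay: single dose, 48 h. Readout: percent growth (0 = no net growth; negative = cell death). Active: <10.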 Values without a mark were called inactive. Active and inactive are the calls of the source.

Take `CCN1CCN(c2nc(NNC(=O)c3ccc(OC)cc3)nc(N3CCN(C(c4ccccc4)c4ccccc4)CC3)n2)CC1`: the growth was 22.2% in the assay on HCT-15 colon; 15.6% in the assay with HT29 colon; 45.9% with SNB-75 CNS; 78.3% in the assay on SNB-19 CNS; 39.5% with U251 CNS; 30.2% with PC-3 prostate. For the same molecule, the growth was -74.4% (active) in the assay with SK-MEL-5 melanoma, 68.3% in the assay with UACC-62 melanoma, 1.43% (active) with LOX IMVI melanoma and 64.1% in the assay on SK-MEL-28 melanoma.

Consider `COc1cc(C2=Nc3c(N)nc(N)nc3NC(c3cccc(Nc4ccnc5cc(C(F)(F)F)ccc45)c3)C2)cc(OC)c1OC` (stereo not given), for which the growth is 58% in the assay with HCT-15 colon; 45.5% with HT29 colon; 68.9% with SNB-75 CNS; 78.2% in the assay with SNB-19 CNS; 61% in the assay on U251 CNS; 58.5% with PC-3 prostate. Moreover, the growth in the assay with SK-MEL-5 melanoma was 64.1%; in the assay with UACC-62 melanoma it was 87.2%; in the assay with LOX IMVI melanoma it was 66%; in the assay with SK-MEL-28 melanoma it was 101%.

Take `Cc1nc2ccccc2c(/C=C/c2ccc(Cl)cc2)c1C(=O)/C=C/c1ccccc1`: the growth in the assay on HCT-15 colon was -30.3% (active); with HT29 colon it was -15.7% (active); in the assay on SNB-75 CNS, 39.7%; with SNB-19 CNS it was -16.2% (active); in the assay on U251 CNS, -74.3% (active); in the assay on PC-3 prostate, 23.3%. For the same molecule, the growth in the assay with SK-MEL-5 melanoma was 13.7%; in the assay with UACC-62 melanoma it was 0.158% (active); in the assay on LOX IMVI melanoma it was -85.3% (active); in the assay with SK-MEL-28 melanoma it was 8.62% (active).

For `CCOC(=O)C1=C(c2ccccc2)N=C2SC=C(c3cccc([N+](=O)[O-])c3)N2C1c1ccc(O)cc1` (stereo not given), the growth with HCT-15 colon was 97.7%; in the assay with HT29 colon, 105%; in the assay on SNB-75 CNS, 91.4%; with SNB-19 CNS it was 97%; with U251 CNS, 96.6%; in the assay with PC-3 prostate, 94.8%. The growth is 97.7% in the assay on SK-MEL-5 melanoma, 92.7% in the assay on UACC-62 melanoma, 95.4% in the assay with LOX IMVI melanoma and 104% in the assay on SK-MEL-28 melanoma.

With `O=C(OCc1ccc2c(Br)cc(Br)c(O)c2n1)N1CCN(C(=O)c2cc3ccccc3[nH]2)CC1`, the growth in the assay with HCT-15 colon is 19.6%; with HT29 colon it was 59.6%; in the assay on SNB-75 CNS, 40.5%; in the assay with SNB-19 CNS it was 31.6%; in the assay on U251 CNS, 12.9%; in the assay on PC-3 prostate it was 27.5%. Also, the growth in the assay on SK-MEL-5 melanoma is 35.5%; in the assay with UACC-62 melanoma, 19%; in the assay on LOX IMVI melanoma it was 28.7%; in the assay with SK-MEL-28 melanoma, 58.1%.

With `Fc1ccc(/C=C/c2cc(/C=C/c3ccc(F)cc3)n(-c3cc(F)cc(F)c3)n2)cc1`, the growth in the assay on HCT-15 colon was 103%; in the assay with HT29 colon, 78.7%; in the assay with SNB-75 CNS it was 91%; in the assay on SNB-19 CNS, 105%; with U251 CNS, 117%; in the assay on PC-3 prostate, 76.4%. Besides, the growth was 100% in the assay on SK-MEL-5 melanoma, 85.7% in the assay on UACC-62 melanoma, 102% in the assay on LOX IMVI melanoma and 101% in the assay on SK-MEL-28 melanoma.

Consider `O=c1oc2ccccc2cc1-c1nn(-c2ccccc2)cc1/C=N/Nc1nc(-c2ccccc2)c(N=Nc2ccccc2)s1`, for which the growth in the assay with HCT-15 colon is 41.9%; in the assay on HT29 colon, 31.5%; in the assay on SNB-75 CNS it was 26.6%; in the assay on SNB-19 CNS, 85.1%; in the assay on U251 CNS, 47.6%; with PC-3 prostate, 82.1%. In addition, the growth in the assay with SK-MEL-5 melanoma was 79.7%; with UACC-62 melanoma, 59.8%; with LOX IMVI melanoma, 70%; with SK-MEL-28 melanoma, 89%.

Take `c1ccc2c(-c3cnn4cc(-c5ccc(N6CCNCC6)cc5)cnc34)ccnc2c1`: the growth in the assay with HCT-15 colon is -55.6% (active); in the assay with HT29 colon, -76.9% (active); in the assay on SNB-75 CNS, -96.9% (active); in the assay on SNB-19 CNS it was -57.8% (active); in the assay with U251 CNS, -79% (active); in the assay with PC-3 prostate, -12% (active). The growth with SK-MEL-5 melanoma was -84.7% (active); with UACC-62 melanoma it was -84.2% (active); in the assay on LOX IMVI melanoma, -85.8% (active); in the assay on SK-MEL-28 melanoma, -90.7% (active).

As to `NCCNc1ccc([N+](=O)[O-])cc1`, the growth was 108% with HCT-15 colon; 101% with HT29 colon; 96.2% with SNB-75 CNS; 101% in the assay with SNB-19 CNS; 102% in the assay on U251 CNS; 105% with PC-3 prostate. Also, the growth with SK-MEL-5 melanoma is 118%; in the assay on UACC-62 melanoma it was 106%; with LOX IMVI melanoma, 105%; in the assay with SK-MEL-28 melanoma, 108%.

As to `COc1ccc(/C=N\NC(=O)c2ccc3nc(-c4ccc(Cl)cc4)[nH]c3c2)cc1`, the growth in the assay with HCT-15 colon is 57.5%; in the assay on HT29 colon, 21.9%; in the assay with SNB-75 CNS, 91.9%; with SNB-19 CNS, 24.2%; with U251 CNS, 7.96% (active); with PC-3 prostate, -4.4% (active). Further, the growth is 33.7% in the assay with SK-MEL-5 melanoma, 30.9% with UACC-62 melanoma, 0.882% (active) in the assay with LOX IMVI melanoma and 12.5% in the assay on SK-MEL-28 melanoma.

With `CCOC(=O)c1c2c(n3ccc(NC(=O)CCN4CCCC4)cc13)C(=O)c1ncccc1C2=O`, the growth with HCT-15 colon was -78.1% (active); in the assay with HT29 colon, -52.8% (active); in the assay with SNB-75 CNS, -97.5% (active); in the assay on SNB-19 CNS it was -55.4% (active); with U251 CNS, -88.5% (active); in the assay on PC-3 prostate, -11.7% (active). Further, the growth is 68.6% in the assay with SK-MEL-5 melanoma, -12.4% (active) in the assay on UACC-62 melanoma, -73% (active) in the assay on LOX IMVI melanoma and 96.4% with SK-MEL-28 melanoma.

Regarding `Oc1c(Cl)cc(Cl)c2ccc(CN3CCNCC3)nc12`, the growth in the assay on HCT-15 colon is 19.5%; in the assay on HT29 colon, 105%; with SNB-75 CNS, 45.9%; in the assay on SNB-19 CNS, 41.9%; with U251 CNS it was 26.8%; in the assay on PC-3 prostate it was 40.3%. Moreover, the growth with SK-MEL-5 melanoma is 42.8%; in the assay on UACC-62 melanoma, 33.3%; in the assay on LOX IMVI melanoma it was 45.3%; in the assay with SK-MEL-28 melanoma, 62.3%.
